Screening results (PubChem BioAssay)
Hits are enriched below; roughly 3.6% of the tested compounds scored in any of these assays.
LDHA inh: LDHA (human) enzyme inhibition. P00338. purified LDHA, NADH/diaphorase-resazurin fluorescence; active compounds read low. activity change, % (values are at about 110 or 230 µM). 480,000 tested, 0.15% active; in the data active means activity change below about -30%;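 further: plate controls were DMSO wells for no effect and wells without enzyme for full effect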
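Enzyme activity of human lactate dehydrogenase 5 (2 nM; 0.06 mM NADH, 0.2 mM pyruvate, 5 min, RT) is measured via a resazurin/diaphorase fluorescence readout of residual NADH.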
TRHR enhancer: TRH receptor (human) allosteric enhancement. 360,000 tested, 0.66% active. TRHR cells, fluo-8 calcium fluorescence, EC20 TRH enhancement. P34981. enhancement, % at 2 µM. AID 493056; in the data active means enhancement above about 30%; further: 0% is about no effect
Target sequence (P34981 whole entry, looked up): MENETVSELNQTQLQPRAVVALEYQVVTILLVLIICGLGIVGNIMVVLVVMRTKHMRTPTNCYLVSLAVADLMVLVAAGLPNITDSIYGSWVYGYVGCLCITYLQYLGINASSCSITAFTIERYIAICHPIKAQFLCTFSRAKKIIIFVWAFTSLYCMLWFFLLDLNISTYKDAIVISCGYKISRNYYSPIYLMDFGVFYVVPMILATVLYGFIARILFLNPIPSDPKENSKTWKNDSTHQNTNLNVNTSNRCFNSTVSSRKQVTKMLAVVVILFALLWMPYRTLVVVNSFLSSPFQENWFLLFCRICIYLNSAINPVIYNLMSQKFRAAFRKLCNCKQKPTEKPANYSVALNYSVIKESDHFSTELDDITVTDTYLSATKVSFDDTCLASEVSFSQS
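Enhancer read-out: after compound pinning and an initial kinetic agonist-mode read, an EC20 of TRH (10 nM final) was injected and fluo-8 calcium signal (Ex 480/Em 530) followed at 1 s/cycle for 100 cycles in TRHR-expressing cells.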
D1 antag: antagonists of human D1 dopamine receptor. P21728. HEK293 TREx D1 cells, calcium flux, dopamine EC80; active compounds read low. activity change, negative = inhibition, % at 10 µM. 360,000 tested, 3.2% active. AID 504652; in the data active means activity change below about -30%; further: on the % scale 0 is the no-effect control and ±100 the full control effect
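Allosteric or orthosteric antagonism assessed as attenuation of the calcium response to EC80 dopamine, added 180 s after compound, in induced HEK293 Trex D1 cells loaded with no-wash calcium dye.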
D1 potentiator: human D1 dopamine receptor positive modulation; potentiation, % at 10 µM; P21728; HEK293 TREx D1 cells, calcium flux, dopamine EC20 potentiation; 360,000 tested, 0.036% active; in the data active means potentiation above about 30%; further: 0% is about no effect
D1 ag: human D1 receptor agonism | 360,000 tested, 1% active | activation, % at 2 µM | HEK293 T-REx D1 cells, calcium flux, agonist mode | P21728; further: 0% is about no effect
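Tetracycline-induced HEK293 TREx D1 cells, force-coupled to calcium signalling, were dye-loaded with a no-wash calcium kit. Compound was pin-added after a 10 s baseline. Fluorescence was read kinetically at 1 cycle/s for 180 s, with calcium rises flagged as agonism.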
TRHR ag: TRH receptor (human) agonism; P34981; TRHR cells, calcium flux fluo-8, FDSS agonist mode; activation, % at 2 µM; 360,000 tested, 0.18% active; further: 0% is about no effect
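Agonist-mode FDSS calcium read (Ex 480/Em 530, 1 s cycles) in 1536-well TRHR cells with fluo-8 dye, after 10-cycle baseline and 23 nL compound addition; TRH at EC20 (10 nM final) added afterwards for the enhancer phase.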
Numbers without * were called inactive; . = not tested or not shown. Unless noted, no stated cut-off is given here; in the data, active means activation above about 30%; inactive means the rest.

SMILES | LDHA inh | TRHR enhancer | D1 antag | D1 potentiator | D1 ag | TRHR ag
CC(C)C(=O)NCCSc1c[nH]c2ccccc12 | 2.2 | 10.9 | -86.6* | -10.2 | -0.1 | -0.1
Cc1cc(=O)[nH]c(-n2[nH]c3c(c2=O)CCCC3)n1 | 22.2 | 0.8 | -37.2* | -3.5 | 21.1 | -0.4
C#CC[N+]1(CC#Cc2ccccc2)CCCC1 | -9.0 | -4.6 | -52.0* | -2.0 | -0.6 | 0.2
O=S(=O)(c1ccc2c(c1)OCCO2)N1CCC(n2nnc3cc(F)ccc32)CC1 | 4.1 | -2.9 | -3.7 | -6.9 | 4.6 | 0.9
CN1CCN(NC(=O)c2ccc(Cl)c(S(=O)(=O)Nc3ccc(Cl)cc3)c2)CC1 | -9.4 | -3.5 | -38.4* | -17.1 | 1.6 | 0.4
NNC(=O)COc1ccc(-c2n[nH]c(C(F)(F)F)c2-c2ccc(Br)cc2)c(O)c1 | -5.3 | -3.5 | -37.3* | -7.6 | 38.9* | 1.8
O=C1N/C(=C/c2ccc(N3CCCC3)cc2)C(=O)N1c1ccccc1 | -5.2 | 6.5 | -4.0 | -1.0 | 20.2 | 2.5
CCOc1ccccc1CN1CCN(C/C=C/c2ccc(OC)cc2)CC1CCO (stereo unspecified) | 1.4 | -5.7 | -26.2 | -5.7 | 11.9 | 2.5
COc1cccc(C(=O)Nc2ccc(Oc3cccc(C(F)(F)F)c3)nc2)c1 | -4.0 | 2.5 | -42.4* | -4.5 | 41.6* | -1.4
Cc1ccc(S(=O)(=O)c2nnn3c2nc(NCc2ccc(F)cc2)c2sccc23)cc1C | -2.4 | -4.8 | 1.6 | -1.4 | 4.6 | 0.7
C/C(=N\NC(=O)C(O)c1ccccc1)c1ccc(Br)s1 (stereo unspecified) | -16.9 | 37.5* | 4.8 | -0.4 | 3.8 | -0.4
Cc1nc(N2CCOCC2)ncc1-c1cc(=O)[nH]c(Nc2cccc(C(F)(F)F)c2)n1 | -4.7 | . | . | . | . | .
OCCCN1CCN(CCCOc2ccccc2-c2ccccc2)CC1 | -2.3 | -5.0 | -19.1 | -2.2 | 4.4 | 0.1
Cc1ccc(-n2ncc3c(NCCCn4ccnc4)ncnc32)cc1C | 3.2 | 2.3 | -59.9* | -3.3 | -4.3 | -0.5
COc1ccc(-c2cc(C(F)(F)F)nc(NCc3ccccc3)n2)cc1OC | 1.8 | -3.6 | 6.6 | -0.3 | 0.8 | 0.0
O=C(NNC(=O)c1cccnc1)Nc1ccc(Cl)c(Cl)c1 | -3.2 | -0.2 | -0.6 | -3.6 | 1.6 | 1.0
O=C(O)C1CCCCC1C(=O)NCc1ccccn1 (stereo unspecified) | -0.6 | -0.4 | 17.2 | -11.1 | 2.1 | 1.2
Cn1nnnc1SCCCNCc1cc(Br)ccc1OCc1ccccc1 | -3.7 | -0.6 | -24.9 | -1.4 | 39.4* | 0.3
O=C(Nc1ccc(Oc2cccc(C(F)(F)F)c2)nc1)c1cccs1 | -7.9 | 4.9 | -45.4* | -2.4 | 32.2* | -1.4
CC(C)Oc1ccc(C(=O)Nc2cccc3ncccc23)cc1 | 0.6 | . | . | . | . | .
Cc1c(-c2nsc(NC(=O)c3ccc(Cl)cc3)n2)nnn1-c1ccc(C(C)C)cc1 | -7.1 | 1.2 | -14.5 | -0.6 | 5.2 | 0.3
Cc1ccccc1S(=O)(=O)Nc1cccnc1 | 2.3 | -1.0 | 1.4 | -4.2 | 0.5 | -0.2
c1ccc(SCCOCCN2CCc3ccccc3C2)cc1 | -4.0 | 6.4 | -47.8* | -9.3 | 3.4 | -0.3
Cc1ccc(-n2sc3cc(F)ccc3c2=O)c(C)c1 | -3.7 | . | . | . | . | .
c1ccc(SCCN2CCc3ccccc3C2)cc1 | -13.1 | 14.7 | -73.1* | -2.5 | 1.5 | -1.3
SMILES | LDHA inh | TRHR enhancer | D1 antag | D1 potentiator | D1 ag | TRHR ag
O=C(OCc1csc(-c2ccccc2)n1)c1ccc(S(=O)(=O)N2CCOCC2)cc1 | -9.0 | . | . | . | . | .
Cc1cccc(/C=N/Nc2ccc(Cl)c(Cl)c2)c1 | 3.4 | . | . | . | . | .
O=C(Nc1cccc(C(F)(F)F)c1)c1cccc(NC(=O)c2ccc[n+]([O-])c2)c1 | -8.2 | . | . | . | . | .
COc1cccc(OCCn2cc(C(=O)c3ccco3)c3ccccc32)c1 | -1.6 | -0.7 | -1.4 | -7.3 | 49.9* | -0.6
CCCC(=O)Nc1ccc(Cl)c(NC(=O)c2ccc(OCC)cc2)c1 | -9.6 | . | . | . | . | .
CCc1ccc2[nH]c(=O)c(CN(CCCN3CCOCC3)C(=O)Nc3ccccc3)cc2c1 | -2.9 | 0.6 | 12.8 | -11.2 | 0.9 | -0.2
CCN1Cc2c(/C=C/c3ccccc3)nc3ccc(OC)cc3c2N(c2cccc(Cl)c2)C1 | 0.7 | -3.8 | -62.9* | -13.1 | 6.3 | 4.6
N#Cc1ccc(NC(=O)c2nn(C3CCS(=O)(=O)C3)c3c2CCCC3)cc1 (stereo unspecified) | 2.5 | . | . | . | . | .
